Screening results deposited in PubChem by several laboratories.
Hits are enriched below; roughly 5.2% of the tested compounds scored in any of these assays.
NadD inh – blocks S. aureus nicotinate mononucleotide adenylyltransferase | purified NadD enzyme, colorimetric absorbance read-out | inhibition, % at 20 µM | 360,000 compounds, 0.78% hits | AID 602399; in the data active means inhibition above about 26%
SMARCA2 act – SMARCA2 function activation, primary screen; MG213 cells, MMTV-luciferase reporter, dexamethasone, overnight; activation, % at 9.1 µM; 370,000 compounds, 1% hits; AID 652017; in the data active means activation above about 7.8%;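 further: 0% = vehicle wells and 100% = reference activator wells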
SKN-1 inh – inhibitors of C. elegans SKN-1. inhibition, % at 21.8 µM. 360,000 compounds, 0.49% hits. C. elegans VP596 Pgst-4::GFP/RFP ratio, acrylamide-induced, 24 h;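 active means interference check ratio from 0.5 to 1.5 plus GFP to RFP signal ratio inhibition reaching or exceeding a fixed threshold, cut at about 30% in these data, passing the limit was not always enough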
esBAF inh – inhibitors of esBAF chromatin remodeling in mouse ES cells. Bmi1-luciferase knock-in reporter, 24 h; 100% = twice the neutral-well signal. reporter increase, % at 12.5 µM. 350,000 compounds, 2% hits. AID 602393; in the data active means activation above about 40%; inconclusive means no clear call, values can overlap the other calls;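 further: 0% = median of the plate's neutral control wells and 100% = double that signal; a rise in the Bmi1 reporter signal indicates esBAF inhibition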
Vif imaging – HIV Vif inhibition; 340,000 compounds, 0.35% hits; AID 602346; HEK293T cells, Vif self-association by quenched fluorescence, imaging, 24 h; inhibition, % at 7.49 µM; in the data active means inhibition above about 50%, passing the limit was not always enough; inconclusive means no clear call, values can overlap the other calls; inactive means below about 31%
GRIN3A LBD mod – modulates the human NR3A ligand-binding domain; NR3A LBD differential scanning fluorimetry, Tm shift; 0% = protein alone, 100% = glycine-bound protein; Tm shift relative to glycine control, % at 25 µM; 340,000 compounds, 2.5% hits;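 active means melting temperature shift of at least 10% of the positive control shift, at one fixed dose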
Active calls of the source: *; ? = inconclusive; . = no result shown.

SMILES | NadD inh | SMARCA2 act | SKN-1 inh | esBAF inh | Vif imaging | GRIN3A LBD mod
Oc1ccc(Cl)cc1/C=C/c1ccc2cccc(O)c2n1 | 3 | 1 | -4 | . | -1 | 30*
COc1ccc(OC)c(S(=O)(=O)N/N=C\c2ccc3c(c2)OCO3)c1 | -9 | 1 | -14 | 47* | 5 | 2
CNC[C@@H]1Oc2ccc(NC(=O)Cc3ccccc3)cc2C(=O)N([C@H](C)CO)C[C@H]1C | . | . | . | -7 | . | .
CN(C(=O)COc1ccc(Cl)cc1Br)C1CCCCC1 | -4 | 2 | 3 | 48* | -14 | -1
O=C(NCCCN1CCOCC1)[C@H]1N[C@H]2c3ccc(C4=CCCC4)c(=O)n3C[C@H]2[C@@H]1CO | . | . | . | -2 | . | .
CO[C@@H]1CN(C)C(=O)c2ccc(NC(C)=O)cc2OC[C@H](C)N(C(=O)c2ccncc2)C[C@@H]1C | . | . | . | -11 | . | .
COC(=O)c1ccc(SC2CCCCC2)c([N+](=O)[O-])c1 | 11 | -1 | 23 | -2 | 125* | 8
CCCC(=O)Nc1ccc(N2CCN(S(C)(=O)=O)CC2)cc1 | -5 | 8.4* | -3 | . | 2 | -9
C[C@H]1CN([C@@H](C)CO)C(=O)c2c(c3ccccc3n2C)-c2ccccc2CO[C@H]1CN(C)S(=O)(=O)c1cn(C)cn1 | . | . | . | -9 | . | .
Cc1ccc(S(=O)(=O)N(C)C[C@H]2OCCCC[C@H](C)Oc3ccc(NC(=O)Nc4c(C)noc4C)cc3C(=O)N([C@H](C)CO)C[C@@H]2C)cc1 | . | . | . | 3 | . | .
C[C@H]1CN([C@@H](C)CO)S(=O)(=O)c2ccc(C#Cc3ccccc3)cc2O[C@H]1CN(C)C | . | . | . | -1 | . | .
Clc1ccccc1/C=N/NC1=Nc2cccc3cccc1c23 | 16 | 7 | 16 | . | 4 | 19*
O=C(NCCc1ccncc1)[C@H]1[C@H](CO)[C@H]2Cn3c(ccc(C4=CCCCC4)c3=O)[C@@H]1N2CC1CC1 | . | . | . | 2 | . | .
O=C(C[C@@H]1CC[C@@H](NC(=O)NC2CCCCC2)[C@H](CO)O1)NCc1ccc(F)cc1 | . | . | . | 0 | . | .
CCCCCCCCCCCCCCCC(=O)NCCc1c[nH]c2ccccc12 | -4 | 3 | -2 | -13 | -9 | 0
CCn1cc(C(=O)OCC(=O)NCc2ccc3c(c2)OCO3)c(=O)c2ccc(C)nc21 | 2 | -1 | 35* | 2 | -9 | -2
Cc1n[nH]c(=O)n1-c1ccc(OCc2ccccc2)cc1 | 0 | -1 | 18 | 44* | 1 | 0
COc1cccc(C(=O)NCCCNC(=O)c2cccnc2)c1 | 0 | -2 | 2 | -2 | 87* | -1
CN(C)c1ccc(-n2cccc2/C=C/[N+](=O)[O-])cc1 | -2 | -5 | -4 | -3 | -2 | 2
Cc1cccn2c(=O)c3cc(C(=O)N4CCCCC4)sc3nc12 | -8 | -1 | 2 | 47* | -2 | -3
O=Cc1c(Nc2cccc(C(F)(F)F)c2)nc2ccccn2c1=O | -8 | -3 | 2 | 2 | -5 | 2
CCc1ccc(/C(C)=N\Nc2ccc([N+](=O)[O-])cc2)cc1 | -1 | 2 | 13 | 44* | 60* | -1
COC(=O)c1ccc(NC(=O)CSC2=NC(=O)C(c3ccccc3)C(=O)N2)cc1 (centres undefined) | 1 | -3 | 6 | 4 | -10 | 12*
CCC1CCCCN1CCN1C(=O)C2C(C(=O)Nc3cccc(OC)c3)C3C=CC2(O3)C1C(=O)NC1CCCCC1 (centres undefined) | -3 | -1 | 5 | -4 | 3 | -1
Cc1ccn2cc(-c3ccc(Br)cc3)nc2c1 | -4 | 2 | 8 | -65 | -10 | -10
SMILES | NadD inh | SMARCA2 act | SKN-1 inh | esBAF inh | Vif imaging | GRIN3A LBD mod
Cc1cccc(CSc2cn(CC(=O)N3CCOCC3)c3ccccc23)c1 | -4 | 2 | -1 | 84* | -11 | 9
Nc1c(-c2ccccc2)cnn1-c1ccccc1 | 0 | 6 | 17 | 23 | -12 | 2
C[C@H](O)C#Cc1cnc2c(c1)C(=O)N([C@@H](C)CO)C[C@@H](C)[C@H](CN(C)C(=O)c1ccccc1)O2 | . | . | . | 3 | . | .
CCC(=O)NC1=C(Cl)C(=O)C(NC(=O)CC)=C(Cl)C1=O | 6 | 8.6* | 18 | 9 | 20 | -5
Brc1ccc(/C=N/Nc2ccccn2)cc1 | -4 | 3 | 9 | 70* | 5 | -21
COc1ccc(NC(=O)c2cc(-c3ccc(C)c(C)c3O)n[nH]2)cc1Cl | 7 | -3 | 7 | 1 | -11 | 25*
Nc1ccc(S(=O)(=O)NN=CC=Cc2ccccc2[N+](=O)[O-])cc1 | -2 | 5 | 8 | 3 | 24 | 1
CCNC(=O)C[C@H]1CC[C@@H]2[C@H](COc3ccc(NC(=O)Nc4cccc(F)c4)cc3C(=O)N2C)O1 | . | . | . | -3 | . | .
Cc1ccc(CCNC(=O)c2coc3nc4ccccc4nc23)cc1 | 3 | -4 | 37* | 0 | -3 | -7
O=C(NCc1csc2ccccc12)Nc1cc(Cl)cc(Cl)c1 | 2 | 0 | 11 | . | -12 | 21*
Cc1cc(Cl)ccc1OCC(=O)OCC(=O)Nc1ccc(F)c([N+](=O)[O-])c1 | -6 | 0 | 1 | . | 2 | 26*
C[C@@H]1CCCCO[C@@H](CN(C)C(=O)Cc2ccccc2)[C@@H](C)CN([C@@H](C)CO)C(=O)c2cc(NS(=O)(=O)c3ccccc3)ccc2O1 | . | . | . | -1 | . | .
COc1cc(NC(=O)c2ccco2)c(OC)cc1NC(=O)Nc1cccc(Cl)c1 | -5 | -1 | 6 | -1 | -6 | 22*
NC(=NCCc1c[nH]c2ccccc12)NC(=O)c1ccc(F)cc1 | -12 | 0 | 12 | -3 | -4 | 38*
CCC(=O)c1ccc(N2CCN(C(=O)c3cc([N+](=O)[O-])ccc3N3CCN(C)CC3)CC2)c(F)c1 | -5 | -1 | 1 | -5 | -3 | 14*
O=C(C[C@@H]1C=C[C@@H](NC(=O)c2cccc(F)c2)[C@@H](CO)O1)NCc1ccccc1 | . | . | . | 3 | . | .
Fc1ccccc1CSc1ncnc2c1oc1ccccc12 | -10 | -3 | 1 | 42* | -3 | 2
COc1ccc(-c2cnc3c(NC=O)cc(-c4ccoc4)cn23)cc1OC | 7 | 5 | 14 | 1 | -2 | .
COc1cccc(C(=O)Nc2ccc3c(c2)C(=O)N(C)C[C@@H](OC)[C@H](C)CN[C@@H](C)CO3)c1 | . | . | . | 9 | . | .
CN1C(=O)c2cc(NC(=O)c3ccc(Cl)cc3)ccc2OC[C@H]2O[C@@H](CC(=O)O)CC[C@@H]21 | . | . | . | -1 | . | .
COc1ccc(-c2csc(Nc3cc(C)ccn3)n2)cc1OC | -2 | -1 | 14 | 43* | -18 | -1
Cc1cc(CN(C)C(=O)CCc2nnc(Cc3cccc(C(F)(F)F)c3)o2)on1 | -8 | 7 | -4 | . | 1 | 0
